Reference: PubChem BioAssay (EPA / NIEHS)
Activity calls are given as the source filed them. Rule for the calls: active = hit-call score of the fitted dose curve at least 0.9, where 1 is the maximum; inactive = score below 0.9.

Key:
Conditions in all cases: mRNA level, 48 h; actives raise or lower the signal
[1] = read-out: catalase (CAT), CAT (gene 847); test: LTEA_HepaRG_CAT: Life Technologies and Expression Analysis (LTEA) Assay for catalase (CAT) using HepaRG (AID 2283452)
Summary of the method: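 HepaRG cells in serum-free induction medium, 0.5% DMSO vehicle, exposed 48 h in duplicate over 8 half-log concentrations from 100 uM. CAT mRNA measured by qRT-PCR, normalized to ACTB, GAPDH, POLR2A; bidirectional fit versus DMSO.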

[2] = read-out: flavin-containing dimethylaniline monooxygenases 3 (FMO3), FMO3 (gene 2328); test: LTEA_HepaRG_FMO3: Life Technologies and Expression Analysis (LTEA) Assay for flavin-containing dimethylaniline monooxygenases 3 (FMO3) using HepaRG (AID 2283453);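 for AC50: differentiated human HepaRG liver cells in serum-free induction medium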
Summary of the method: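 FMO3 transcript quantified by TaqMan qRT-PCR against three housekeeping genes after 48 h chemical exposure of HepaRG cells. Eight-point half-log series, top 100 uM, 0.5% DMSO vehicle; phenobarbital 1mM induction control; up- or down-regulation fitted.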

[3] = read-out: Cytochrome P450 (CYP1A1), CYP1A1 (gene 1543); test: LTEA_HepaRG_CYP1A1: Life Technologies and Expression Analysis (LTEA) Assay for Cytochrome P450 (CYP1A1) using HepaRG (AID 2283454)
Summary of the method: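 Using HepaRG cultures with 0.5% DMSO as vehicle, eight-concentration exposures (max 100 uM) lasted 48 h. Transcript levels were measured by TaqMan qRT-PCR and normalized to ACTB, GAPDH and POLR2A.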

[4] = read-out: CFLAR gene, CFLAR (gene 8837); test: LTEA_HepaRG_CFLAR: Life Technologies and Expression Analysis (LTEA) Assay for CFLAR gene using HepaRG (AID 2283455)
Summary of the method: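 qRT-PCR read-out (Fluidigm/TaqMan) of CFLAR mRNA, normalized to three housekeeping genes, in differentiated human HepaRG cells after 48 h chemical exposure; 8-point half-log series from 100 uM in 0.5% DMSO; bidirectional curve fitting versus DMSO.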

[5] = read-out: Forkhead box O1 (FOXO1), FOXO1 (gene 2308); test: LTEA_HepaRG_FOXO1: Life Technologies and Expression Analysis (LTEA) Assay for Forkhead box O1 (FOXO1) using HepaRG (AID 2283456)
Summary of the method: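 HepaRG, 48 h exposure, 8-pt half-log series from 100 uM in 0.5% DMSO, duplicates; Fluidigm qRT-PCR mRNA, housekeeping-normalised; bidirectional fit vs DMSO baseline.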

[6] = read-out: growth arrest and DNA damage 45 (GADD45A), GADD45A (gene 1647); test: LTEA_HepaRG_GADD45A: Life Technologies and Expression Analysis (LTEA) Assay for growth arrest and DNA damage 45 (GADD45A) using HepaRG (AID 2283458)
Summary of the method: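 GADD45A expression was measured by TaqMan qRT-PCR against three housekeeping genes (ACTB, GAPDH, POLR2A) after 48 h treatment of HepaRG cells. Eight-point half-log series up to 100 uM in 0.5% DMSO, run in duplicate.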

[7] = read-out: Forkhead box O3 (FOXO3), FOXO3 (gene 2309); test: LTEA_HepaRG_FOXO3: Life Technologies and Expression Analysis (LTEA) Assay for Forkhead box O3 (FOXO3) using HepaRG (AID 2283459)
Summary of the method: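 qRT-PCR readout of FOXO3 transcript, normalized to three housekeeping genes (ACTB, GAPDH, POLR2A); gain or loss fitted against 0.5% DMSO vehicle. HepaRG cells, 48 h chemical exposure, 8-point half-log series, top 100 uM.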

[8] = read-out: ABC Transporter (ABCB1), ABCB1 (gene 5243); test: LTEA_HepaRG_ABCB1: Life Technologies and Expression Analysis (LTEA) Assay for ABC Transporter (ABCB1) using HepaRG (AID 2283460)
Summary of the method: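 HepaRG, 48 h exposure, 8-pt half-log series from 100 uM, 0.5% DMSO vehicle, duplicates. Readout: ABCB1 transcript by Fluidigm TaqMan qRT-PCR, housekeeping-normalized; bidirectional curve fit vs DMSO baseline.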

[9] = read-out: ABC Transporter (ABCC3), ABCC3 (gene 8714); test: LTEA_HepaRG_ABCC3: Life Technologies and Expression Analysis (LTEA) Assay for ABC Transporter (ABCC3) using HepaRG (AID 2283462)
Summary of the method: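 Transcriptional change of ABCC3 in HepaRG after 48 h treatment, determined by qRT-PCR normalized to endogenous controls. Concentrations spanned eight half-log steps to 100 uM in 0.5% DMSO.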

[10] = read-out: ABC Transporter (ABCB11), ABCB11 (gene 8647); test: LTEA_HepaRG_ABCB11: Life Technologies and Expression Analysis (LTEA) Assay for ABC Transporter (ABCB11) using HepaRG (AID 2283463)
Summary of the method: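 HepaRG, 48 h exposure, 8-pt half-log CRC top 100 uM, 0.5% DMSO vehicle, duplicates. Readout: TaqMan qRT-PCR of ABCB11 mRNA, housekeeping-normalized (ACTB/GAPDH/POLR2A). Bidirectional fit vs DMSO baseline.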

[11] = read-out: ABC Transporter (ABCC2), ABCC2 (gene 1244); test: LTEA_HepaRG_ABCC2: Life Technologies and Expression Analysis (LTEA) Assay for ABC Transporter (ABCC2) using HepaRG (AID 2283464)
Summary of the method: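 After plating and 48 h culture, HepaRG medium is replaced with serum-free induction medium and chemicals are added (8 concentrations, max 100 uM, 0.5% DMSO) for 48 h. Total RNA then undergoes qRT-PCR for ABCC2 with housekeeping normalization.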

[12] = read-out: Broad substrate specificity ATP-binding cassette transporter ABCG2 (Homo sapiens) (UniProt Q9UNQ0); test: LTEA_HepaRG_ABCG2: Life Technologies and Expression Analysis (LTEA) Assay for ABC Transporter (ABCG2) using HepaRG (AID 2283465)
Summary of the method: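 HepaRG, 48 h exposure, 8-pt half-log series from 100 uM, 0.5% DMSO vehicle, duplicates. Readout: ABCG2 transcript by qRT-PCR (Fluidigm array), housekeeping-normalized; bidirectional curve fit relative to DMSO baseline.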

[13] = read-out: ATP-citrate lyase (ACLY), ACLY (gene 47); test: LTEA_HepaRG_ACLY: Life Technologies and Expression Analysis (LTEA) Assay for ATP-citrate lyase (ACLY) using HepaRG (AID 2283466)
Summary of the method: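 qRT-PCR readout of ACLY transcript after 48 h chemical treatment of HepaRG cells; expression normalized to three housekeeping genes. Eight-point half-log series, highest 100 uM, 0.5% DMSO vehicle. Gain or loss fitted against DMSO baseline.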

[14] = read-out: Peroxisomal acyl-coenzyme A oxidase 1 (ACOX1) gene, ACOX1 (gene 51); test: LTEA_HepaRG_ACOX1: Life Technologies and Expression Analysis (LTEA) Assay for Peroxisomal acyl-coenzyme A oxidase 1 (ACOX1) gene using HepaRG (AID 2283467)
Summary of the method: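 HepaRG, 48 h chemical exposure, 8-pt half-log series from 100 uM top, 0.5% DMSO vehicle, duplicates. Readout: ACOX1 mRNA by Fluidigm qRT-PCR, housekeeping-normalized; bidirectional fit vs DMSO baseline.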

[15] = read-out: Alkaline Phosphatase, Placental (ALPP) gene, ALPP (gene 250); test: LTEA_HepaRG_ALPP: Life Technologies and Expression Analysis (LTEA) Assay for Alkaline Phosphatase, Placental (ALPP) gene using HepaRG (AID 2283468);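 for AC50: differentiated human HepaRG liver cells in serum-free induction medium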
Summary of the method: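 Using human liver HepaRG cells, chemicals are tested in duplicate over 48 h at half-log concentrations topping at 100 uM; phenobarbital 1 mM serves as induction control. ALPP mRNA change by qRT-PCR, bidirectional fit against vehicle.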

[16] = read-out: Bcl-2 (BAD) gene, BAD (gene 572); test: LTEA_HepaRG_BAD: Life Technologies and Expression Analysis (LTEA) Assay for Bcl-2 (BAD) gene using HepaRG (AID 2283469)
Summary of the method: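 HepaRG, 48 h exposure, 8-pt half-log curve from 100 uM in 0.5% DMSO, duplicates. Readout: TaqMan qRT-PCR for BAD mRNA, housekeeping-normalised (ACTB/GAPDH/POLR2A); gain or loss fitted against DMSO baseline.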

[17] = read-out: Bcl-2 (BAX) gene, BAX (gene 581); test: LTEA_HepaRG_BAX: Life Technologies and Expression Analysis (LTEA) Assay for Bcl-2 (BAX) gene using HepaRG (AID 2283470)
Summary of the method: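 Gene expression measured by Fluidigm qRT-PCR with three housekeeping genes for normalisation. HepaRG cells, plated 48 h beforehand, treated 48 h at up to 100 uM (8-point, half-log) in 0.5% DMSO. Bidirectional fitting versus DMSO.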

[18] = read-out: adenosine kinase (ADK) gene, ADK (gene 132); test: LTEA_HepaRG_ADK: Life Technologies and Expression Analysis (LTEA) Assay for adenosine kinase (ADK) gene using HepaRG (AID 2283471)
Summary of the method: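 ADK expression quantified by qRT-PCR, normalised to three housekeeping genes, after 48 h exposure of HepaRG cells to eight concentrations (top 100 uM, half-log steps, duplicate, 0.5% DMSO). Up- or down-regulation fitted relative to vehicle.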

[19] = read-out: growth arrest and DNA damage 45 (GADD45B), GADD45B (gene 4616); test: LTEA_HepaRG_GADD45B: Life Technologies and Expression Analysis (LTEA) Assay for growth arrest and DNA damage 45 (GADD45B) using HepaRG (AID 2283461)
Summary of the method: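 Human HepaRG monolayers receive chemicals for 48 h at eight half-log concentrations, highest 100 uM, in 0.5% DMSO. Expression is measured by TaqMan qRT-PCR and normalized to ACTB, GAPDH and POLR2A.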

Measured: AC50

Chain of Broad substrate specificity ATP-binding cassette transporter ABCG2 (Homo sapiens) (Q9UNQ0 whole entry, looked up): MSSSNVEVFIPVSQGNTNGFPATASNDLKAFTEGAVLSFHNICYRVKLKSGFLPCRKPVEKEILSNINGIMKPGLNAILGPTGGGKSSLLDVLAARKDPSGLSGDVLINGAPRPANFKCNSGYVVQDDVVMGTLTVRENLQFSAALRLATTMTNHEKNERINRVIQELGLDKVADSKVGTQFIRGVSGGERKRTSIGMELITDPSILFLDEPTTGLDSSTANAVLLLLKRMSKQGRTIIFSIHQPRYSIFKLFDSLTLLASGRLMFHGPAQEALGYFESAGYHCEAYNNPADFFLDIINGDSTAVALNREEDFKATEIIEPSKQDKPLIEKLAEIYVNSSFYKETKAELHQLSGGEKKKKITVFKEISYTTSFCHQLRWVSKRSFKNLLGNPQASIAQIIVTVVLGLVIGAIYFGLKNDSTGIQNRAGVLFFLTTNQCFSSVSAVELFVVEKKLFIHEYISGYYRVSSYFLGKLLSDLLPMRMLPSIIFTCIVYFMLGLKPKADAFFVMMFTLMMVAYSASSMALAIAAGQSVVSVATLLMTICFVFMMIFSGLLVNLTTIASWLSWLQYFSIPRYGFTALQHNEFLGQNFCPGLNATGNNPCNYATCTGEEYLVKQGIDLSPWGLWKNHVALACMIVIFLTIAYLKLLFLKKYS

NCc1cccc(C2CCN(C(=O)c3ccc(C#Cc4ccccc4F)o3)CC2)c1
active: [1] 50 µM | [2] 82.7 µM | [3] 12.7 µM | [4] 89.9 µM | [6] 78.9 µM | [8] 50 µM | [10] 78 µM | [11] 90.6 µM | [15] 46.2 µM
inactive: [5] | [7] | [9] | [12] | [13] | [14] | [16] | [17] | [18]

C[C@]12CC[C@@H]3c4ccc(O)cc4CC[C@H]3[C@@H]1CC[C@H]2O
active: [3] 18.5 µM | [10] 69 µM | [12] 5.42 µM | [15] 50 µM
not listed: [19]
inactive: all other assays above

Cc1ncc(CO)c(CO)c1O
active: [3] 65.3 µM
not listed: [6] | [11] | [19]
inactive: all other assays above

CCCCCCCCCCCCO
not listed: [19]
inactive: all other assays above

CO[C@H]1/C=C/O[C@@]2(C)Oc3c(C)c(O)c4c(O)c(c(/C=N/N5CCN(C)CC5)c(O)c4c3C2=O)NC(=O)/C(C)=C\C=C\[C@H](C)[C@H](O)[C@@H](C)[C@@H](O)[C@@H](C)[C@H](OC(C)=O)[C@@H]1C
active: [3] 31.2 µM | [8] 0.442 µM | [11] 0.344 µM | [15] 31.2 µM
not listed: [19]
inactive: all other assays above

CN1C(=O)N(c2ccccc2Br)Cc2cnc(Nc3ccc4c(c3)OCC(CO)O4)nc21 (stereo not given)
active: [1] 67.2 µM | [2] 44.8 µM | [3] 12.1 µM | [5] 39.2 µM | [6] 0.0221 µM | [8] 89.9 µM | [9] 28.6 µM | [10] 80.3 µM | [11] 77.1 µM | [13] 50 µM | [14] 77.9 µM | [15] 2.93 µM | [17] 12.9 µM | [18] 88.9 µM
inactive: [4] | [7] | [12] | [16]

CCCCOC(=O)CC(CC(=O)OCCCC)(OC(C)=O)C(=O)OCCCC
inactive: all assays above
